According to PubChem BioAssay AID588342 (National Center for Advancing Translational Sciences (NCATS), 2011):
Values joined by “and” are separate entries in the source; they are usually repeats but may differ in a detail not shown here. Equal values may be shown once. About 25,000 (6.9%) of roughly 360,000 compounds were called active. Inconclusive results (about 9%) are left out. The list comes from a sample in which actives are over-represented; it also holds similar structures and randomly drawn compounds. Unmarked numbers belong to inactive results. Calls come from the whole dose curve; as a rule, active = well fitted inhibition curve with a large enough effect; inconclusive = small, poorly fitted or top-dose-only effect; inactive = flat fitted curve, though single readings scatter.

target: Luciferin 4-monooxygenase (Photinus pyralis) (UniProt P08659); experiment: qHTS profiling assay for firefly luciferase inhibitor/activator using purifed enzyme and Km concentrations of substrates (counterscreen for miR-21 project); settings: purified FLuc, luminescence inhibition; series mostly up to 57.5 µM; activity change, negative = inhibition: at the top concentration; note: nearly all actives have a fitted effect of over 55% in size;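 for activity change, negative = inhibition: plate controls were vehicle for no effect and reference inhibitor for full effect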
Summary of the method: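 Purified P. pyralis luciferase, 10 nM final, with Km-level 10 uM D-luciferin and 10 uM ATP in 50 mM Tris acetate pH 7.5, 10 mM Mg acetate, 0.01% Tween-20, 0.05% BSA; 6-point qHTS titration about 60 µM downward; luminescence read.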
Potency is the fitted concentration of half-maximal effect.

Chain of Luciferin 4-monooxygenase (Photinus pyralis) (P08659 whole entry, looked up): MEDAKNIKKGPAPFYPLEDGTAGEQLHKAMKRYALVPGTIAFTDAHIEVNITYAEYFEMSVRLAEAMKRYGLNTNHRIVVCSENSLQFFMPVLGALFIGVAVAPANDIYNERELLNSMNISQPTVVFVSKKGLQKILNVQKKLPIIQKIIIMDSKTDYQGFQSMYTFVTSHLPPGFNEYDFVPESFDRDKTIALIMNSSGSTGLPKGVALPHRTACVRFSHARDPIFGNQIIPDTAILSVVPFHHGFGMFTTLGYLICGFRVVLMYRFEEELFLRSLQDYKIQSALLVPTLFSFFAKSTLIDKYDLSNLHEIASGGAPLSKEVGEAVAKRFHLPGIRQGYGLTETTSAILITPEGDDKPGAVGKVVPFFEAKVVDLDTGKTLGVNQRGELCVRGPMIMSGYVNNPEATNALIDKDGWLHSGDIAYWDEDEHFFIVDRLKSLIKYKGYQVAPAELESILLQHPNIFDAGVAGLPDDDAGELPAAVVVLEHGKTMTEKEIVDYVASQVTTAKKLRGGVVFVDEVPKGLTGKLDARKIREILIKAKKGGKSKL

| Compound | activity change, negative = inhibition [%] | Potency |
| --- | --- | --- |
| CCOC(=O)c1cccc(NC(=O)c2cc(S(=O)(=O)N3CCCC(C)C3)cn2C)c1 (centres undefined) | 4.78 | – |
| COc1ccc(Nc2ncnc3sc(-c4ccccc4)cc23)c(OC)c1 | – | 19 µM (active) |
| O=C(NC1(C(F)(F)F)N=C(c2ccccc2)N(C2CCCCC2)C1=O)c1ccccc1F (centres undefined) | -5.4 | – |
| CCOc1cccc(CC(=O)N2CCc3c([nH]c4ccccc34)C2c2ccc(OC)cc2)c1OCC (centres undefined) | -2.95 | – |
| COc1cccc(-c2nnc3n(CCc4ccccc4)c(=O)c4ccccc4n23)c1O | -4.13 | – |
| Cc1cccc(C)c1NC(=O)CN1C(=O)C(C)Oc2ccccc21 (centres undefined) | 1.07 | – |
| COc1ccc(-c2cc(=O)c3c(O)cc(O[C@@H]4O[C@H](CO[C@@H]5O[C@@H](C)[C@H](O)[C@@H](O)[C@H]5O)[C@@H](O)[C@H](O)[C@H]4O)cc3o2)cc1O | -3.38 | – |
| CCc1cccc(NC(=O)COC(=O)c2cc(=O)c3ccccc3o2)c1 | -8.14 | – |
| O=C(Nc1cccnc1)c1cc([N+](=O)[O-])ccc1Cl | -0.936 | – |
| O=S(=O)(NCC(c1ccco1)N1CCOCC1)c1cc(F)ccc1F (centres undefined) | -3.23 | – |
| CCOc1cc(NC(=S)NCCCOC)c(OCC)cc1NC(=O)c1ccco1 | 0.523 | – |
| Cc1ccc(-c2nn3c(=O)cc(CN4CCN(C(=O)Nc5cccc(C(F)(F)F)c5)CC4)nc3s2)cc1 | 1.5 | – |
| CCOC(=O)c1c(NC(=O)/C=C/c2ccco2)sc(C)c1C | -11 | – |
| CCc1nnc(SCc2c(F)cccc2Cl)c2cc3sccc3n12 | -0.0505 | – |
| Cc1cc(C)c(-c2n[nH]c3c2C(c2ccccc2F)N(CCO)C3=O)c(O)c1 (centres undefined) | -1.58 | – |
| Cc1cccc(C)c1-n1c(C)cc(/C=C2\C(=O)NN(c3ccccc3)C2=O)c1C | – | 3.38 µM (active) |
| O=C(CCCN=C1NS(=O)(=O)c2ccccc21)OCC(=O)c1ccc(F)c(F)c1 | 0.261 | – |
| CN(C)CCn1c2c(c(SCC(=O)NCc3ccccc3)nc1=O)CCC2 | -2.52 | – |
| COC(=O)CC1Oc2ccccc2-n2cc(-c3ccccc3)nc21 (centres undefined) | -15.8 | – |
| c1cc(-n2cnnn2)ccc1NC1=NCCC1 | -0.318 | – |
| Fc1ccc(Nc2nc(SCc3ccccc3Cl)nc3ccccc23)cc1 | -16.5 | – |
| Cc1ccc(C(=O)CCC(=O)N(C)CC(=O)Nc2c(Cl)cccc2Cl)cc1 | -16.9 | – |
| Cc1cc(-c2ccccc2)n2nc(-c3ccccc3)cc2n1 | -16.5 | – |
| Cc1nc(NC2=NC(C(=O)Nc3ccc(Cl)cc3)CC(=O)N2)nc2ccccc12 (centres undefined) | 0.404 | – |
| COc1ccc(NC(=O)CSc2nc3ccccc3[nH]2)cc1 | -17.5 | – |
| O=C(NCc1cccs1)c1ccc2c(c1)ncn2C1CCCC1 | – | 19 µM (active) |

| Compound | activity change, negative = inhibition [%] | Potency |
| --- | --- | --- |
| CC(C)(C)n1nc2c(c1NC(=O)c1cc3ccccc3o1)CSC2 | 3.62 | – |
| CS(=O)(=O)N1CCN(C(=O)c2cc3ccccc3oc2=O)CC1 | -0.589 | – |
| CN(C(=O)CSc1nnc(NC(=O)Nc2ccccc2)s1)c1ccccc1 | -6.6 | – |
| O=C(Nc1ccc(OC(F)(F)F)cc1)c1cc2c(=O)n3ccccc3nc2s1 | 1.26 | – |
| Cc1oc2ccc(O)c(CN3CCOCC3)c2c1C(=O)Nc1cccc(Cl)c1C | -1.52 | – |
| CN(C)/C=C1\C=C(c2ccccc2)OC1=O | -15 | – |
| CCCC(=O)Nc1nc2ccc(NC(=O)c3c(F)c(F)c(OC)c(F)c3F)cc2s1 | 0.027 | – |
| Cc1ccc(S(=O)(=O)c2ccc(Cl)cc2)cc1S(=O)(=O)NC(C(=O)O)C(C)C (centres undefined) | -1.66 | – |
| O=C(NCc1ccc(F)cc1)c1ccc(Cn2c(SCc3ccc(F)cc3)nc3cccnc32)cc1 | – | 4.78 µM (active) |
| COc1ccccc1CNC(=O)C(Cc1ccccc1)NS(=O)(=O)c1ccc2c(c1)oc(=O)n2C (centres undefined) | -2.22 | – |
| CCCCOc1ccc(C(=O)Nc2cccc(-c3nc4ccccc4o3)c2C)cc1 | 0.726 | – |
| CCN(CC)c1ccc(/C=N/NC(=O)c2cnccn2)c(O)c1 | – | 9.53 µM (active) |
| COc1ccc(OC)c(NC(=O)CSc2nc3ccccc3nc2N2CCCCC2)c1 | 6.02 | – |
| COc1cccc(NC(=O)CN(C)C(=O)CSCc2nc3scc(-c4cccs4)c3c(=O)[nH]2)c1 | -4.25 | – |
| CCc1ccc(S(=O)(=O)c2nnn3c2nc(N2CCN(CC)CC2)c2sccc23)cc1 | 1.88 | – |
| COc1cc(/C=N/NC(=O)c2cc(C)n(-c3ccc(F)cc3)c2C)cc(OC)c1O | – | 15.1 µM (active) |
| COc1ccc(C)cc1NC(=O)CN1c2cccc3cccc(c23)S1(=O)=O | -0.145 | – |
| Cc1ccccc1NC(=O)Cn1cc(C(=O)c2cccs2)c2ccccc21 | -10.7 | – |
| CCN(c1cccc(C)c1)S(=O)(=O)c1ccc(-c2coc(C)n2)cc1 | -0.211 | – |
| CCCC(=O)N1c2ccc(-c3csc(N)n3)cc2CC1C (centres undefined) | – | 7.57 µM (active) |
| O=C(O)c1ccccc1NC(=O)c1ccccc1-c1ccccc1C(=O)O | -3.24 | – |
| Nn1c(SCC(=O)Nc2nccs2)nnc1-c1ccco1 | 1.42 | – |
| Cc1c(C)c2ccc(OCC(=O)N3CCC(C(=O)O)CC3)c(C)c2oc1=O | – | 23.9 µM (active) |
| C/C(=N\NC(=O)COc1c(C)cccc1C)c1cccs1 | 6.97 | – |
| Cc1cc(=O)c2cc(C(=O)Nc3cccc(C)c3C)ccc2[nH]1 | -4.94 | – |
| COCCn1c(C)cc(C(=O)CSc2nnc(C3CC3)n2C2CC2)c1C | – | 19 µM (active) |

| Compound | activity change, negative = inhibition [%] | Potency |
| --- | --- | --- |
| COC(=O)CC1=NN(c2ccccc2)C(=O)C1 | 1.6 | – |
| COc1cccc(CNC(=O)CN2C(=O)CCc3cc(S(=O)(=O)N4CCOCC4)ccc32)c1 | -4.52 | – |
| Cc1ccc(-c2nc(C#N)c(NCCCn3ccnc3)o2)cc1 | – | 21.3 µM (active) |
| CCOc1ccccc1CNC(=O)c1ccc2c(c1)nc1n2CCC(C)C1 (centres undefined) | -7.25 | – |
| Cc1ccc2c(c1)c1ncn(Cc3ccc(F)cc3)c(=O)c1n2C | 0.78 | – |
| CCc1cc2c(=O)c(-c3ccon3)c(N)oc2cc1OC | – | 2.39 µM (active) |
| CCOc1cc(C(=O)O)ccc1OCCOc1ccccc1 | -1.63 | – |
| COc1cc(NS(=O)(=O)c2ccc(NC(C)=O)cc2)cc(OC)c1 | -1.03 | – |
| COC(=O)c1ccc(COC(=O)CNC(=O)c2cccc(OC)c2)o1 | -18 | – |
| CC(=O)Nc1ccc(SC[C@H](Cc2ccccc2)N2CC[C@@H](C)CCC2=O)cc1 | 4.86 | – |
| CCCCN(C(=O)C(CCSC)N1C(=O)c2ccccc2C1=O)c1c(N)n(CCC)c(=O)[nH]c1=O (centres undefined) | -0.596 | – |
| Cc1cccc(NC(=O)Nc2cccc(Oc3c(F)c(F)c(F)c(F)c3F)c2)c1 | -1.28 | – |
| COC(=O)c1cc2c(N)c(C(=O)c3ccc(Cl)cc3)sc2nc1C(OC)OC | -11.4 | – |
| O=C(NCc1ccccc1)C1CCN(S(=O)(=O)c2ccc3[nH]c(=O)ccc3c2)CC1 | 2.76 | – |
| COc1cc(/C=N/NC(=O)Nc2ccccc2)ccc1OCCOc1ccccc1C | 3.18 | – |
| COc1cc(-c2cc3n(C)c(C)c(CCC(=O)Nc4ccc(F)cc4)c(=O)n3n2)cc(OC)c1OC | 3.74 | – |
| O=C(COC(=O)C1CC2C=CC1C2)Nc1ccccc1 (centres undefined) | – | 16.9 µM (active) |
| CCOC(=O)c1cc2c(=O)n3ccccc3nc2n(Cc2ccco2)c1=NC(=O)c1ccc(F)cc1 | -0.239 | – |
| O=C(Nc1ccccc1)N1CCC(C(=O)N2CCN(Cc3ccccc3)CC2)CC1 | -1.44 | – |
| CCC(C)c1ccc(NC(=S)N2CCCC2)cc1 (centres undefined) | – | 15.1 µM (active) |
| Cn1cc(S(=O)(=O)N2CCCCCC2)cc1C(=O)N1CCN(c2ccc(F)cc2)CC1 | -14.1 | – |
| O=C(N/N=C/C=C/c1ccco1)c1cccs1 | – | 26.9 µM (active) |
| CCOCCn1ccc2c(OCC(=O)NCc3ccc(C)cc3)cccc2c1=O | -7.32 | – |
| N#Cc1ccc(CN2CCN(CC(=O)Nc3ccccc3C(=O)NC3CC3)CC2)cc1 | 0.877 | – |
| COc1ccc(CCC(=O)N2CCN(S(=O)(=O)c3ccc(OC)cc3)CC2)cc1 | 0.133 | – |
| O=C(CN1C(=O)COc2ccc(S(=O)(=O)N3CCOCC3)cc21)N1CCN(c2cccc(Cl)c2)CC1 | – | inactive |

| Compound | activity change, negative = inhibition [%] | Potency |
| --- | --- | --- |
| COc1ccc(-c2nnc(SCC(=O)c3cccs3)o2)c(OC)c1 | – | 2.39 µM (active) |
| COc1ccccc1-c1noc(CSc2nnc(-c3ccccc3)n2-c2ccc(C)c(C)c2)n1 | -0.724 | – |
| Cc1cccc(NC(=O)CSc2nc3c(c(=O)[nH]2)CCC3)c1C | 1.5 | – |
| CSc1ncccc1C(=O)Nc1nc2ccc(F)cc2s1 | – | 19 µM (active) |
| CCOC(=O)c1c(C)oc2nc(C)nc(Nc3ccc(CC)cc3)c12 | -5.35 | – |
| COc1ccc2c(Sc3ccc(C)cc3)c(C(=O)NC(C)c3ccccc3)[nH]c2c1 (centres undefined) | 3.3 | – |
| O=C(CCSCc1cccc(F)c1)NCc1ccccc1 | -13.1 | – |
| COCCN(Cc1ccco1)C(=O)Cn1ncc2c([nH]c3ccccc32)c1=O | -7.77 | – |
| CCc1ccc(NC(=O)Nc2ccncc2)cc1 | – | 9.53 µM (active) |
| CN(C)C(=O)N1CCNCC1 | 1.03 | – |
| O=C(Nc1ccc(N2CCOCC2)cc1)c1ccc(-c2ccccc2[N+](=O)[O-])o1 | – | 3.38 µM (active) |
| COc1ccccc1N1CCN(C(=O)c2cn(-c3ccccc3)nc2-c2cccnc2)CC1 | – | 9.53 µM (active) |
| Cc1cccc(-n2ncc(Cl)c(Cl)c2=O)c1 | 0.614 | – |
| COC(=O)c1ccccc1NC(=O)Cn1c(=O)cc(C)c2c(C)nn(-c3cccc(Cl)c3C)c21 | 0.184 | – |
| Cc1ccc(CN2CC(C(=O)NNC(=O)Cn3ccc(C(F)(F)F)n3)CC2=O)cc1 (centres undefined) | 4.2 | – |
| Cc1ccc(C(=O)Cn2cccn2)cc1 | 2.73 | – |
| O=C(NCc1ccco1)C1(c2ccc(Cl)cc2)CCCC1 | 5.76 | – |
| Cc1cccc(CSc2ccc(-c3cccs3)nn2)c1 | – | 12 µM (active) and 8.49 µM (active) |
| Cc1ccc(/C=N/NC(=O)Cn2ccc(C(F)(F)F)n2)o1 | -4.37 | – |
| Cc1ccc(C(=O)COC(=O)CCN2C(=O)C3C4CC(C(Br)C4Br)C3C2=O)cc1 (centres undefined) | 1.77 | – |
| Cc1ccc(-c2csc(-c3cc(C)on3)n2)cc1 | – | 8.49 µM (active) |
| CC12CCC(C(=O)N3CCN(c4ncccn4)CC3)(c3nc4ccccc4nc31)C2(C)C (centres undefined) | 4.23 | – |
| COc1ccc(C(=O)CSc2nccc(=O)[nH]2)cc1 | 0.943 | – |
| CN(C(=O)CCn1c(=S)oc2ccccc21)C1CCCCC1 | -8.28 | – |
| Cc1ccnc(NC(=O)c2ccco2)n1 | 4.11 | – |
| COc1cc(/C=N/NC(=O)c2ccoc2C)ccc1OCCN1CCCCC1 | -1.73 | – |
